# Data from PubChem BioAssay (EPA / NIEHS).
# Inconclusive results are not listed. Active and inactive are the calls of the source. Rule for the calls, unless noted: active = hit-call score of the fitted dose curve at least 0.9, where 1 is the maximum; inactive = score below 0.9.
# Legend:
# [1] = biological target: Retinoic acid receptor RXR-alpha (Homo sapiens) (UniProt P19793); assay: TOX21_TR_RXR_BLA_Antagonist_Followup_ratio: Tox21 Thyroid Hormone Receptor beta Retinoid X Receptor alpha (RXRa) Antagonism Beta-lactamase (BLA) Follow-Up Assay, Ratio (AID 2283972; active = hit-call score of the fitted dose curve at least 0.9, where 1 is the maximum)
# Chain of Retinoic acid receptor RXR-alpha (Homo sapiens) (P19793 whole entry, looked up, the tested form may be a part): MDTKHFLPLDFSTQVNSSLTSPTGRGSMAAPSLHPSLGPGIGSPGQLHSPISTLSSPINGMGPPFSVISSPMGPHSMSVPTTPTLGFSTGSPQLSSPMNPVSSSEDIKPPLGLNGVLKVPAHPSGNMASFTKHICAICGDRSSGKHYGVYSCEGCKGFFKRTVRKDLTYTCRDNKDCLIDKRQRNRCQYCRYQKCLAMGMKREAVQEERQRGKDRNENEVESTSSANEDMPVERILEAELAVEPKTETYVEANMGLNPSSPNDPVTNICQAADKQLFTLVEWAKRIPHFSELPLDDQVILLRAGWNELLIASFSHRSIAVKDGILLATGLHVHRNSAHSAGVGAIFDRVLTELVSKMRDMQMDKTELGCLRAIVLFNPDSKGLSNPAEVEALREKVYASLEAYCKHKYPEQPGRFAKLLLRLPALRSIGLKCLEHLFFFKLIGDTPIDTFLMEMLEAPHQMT
# In short: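 Antagonist mode used GAL4 UAS-driven beta-lactamase in HEK293T cells expressing RXRa, treated for 16 h with compound concentration series. Activity was taken from the blue/green (460:530 nm) ratio of cleaved to uncleaved substrate.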
# [2] = biological target: Nucleoli Translocation, AR (gene 367) (UniProt P10275); assay: UPITT_HCI_U2OS_AR_TIF2_Nucleoli_Antagonist: University of Pittsburgh U2OS Androgen Receptor-Transcriptional Intermediary Factor 2 (AR-TIF2) Antagonism High Content Imaging Assay for Nucleoli Translocation (AID 2283997; active = hit-call score of the fitted dose curve at least 0.9, where 1 is the maximum)
# Chain of Nucleoli Translocation, AR (gene 367) (P10275 whole entry, looked up): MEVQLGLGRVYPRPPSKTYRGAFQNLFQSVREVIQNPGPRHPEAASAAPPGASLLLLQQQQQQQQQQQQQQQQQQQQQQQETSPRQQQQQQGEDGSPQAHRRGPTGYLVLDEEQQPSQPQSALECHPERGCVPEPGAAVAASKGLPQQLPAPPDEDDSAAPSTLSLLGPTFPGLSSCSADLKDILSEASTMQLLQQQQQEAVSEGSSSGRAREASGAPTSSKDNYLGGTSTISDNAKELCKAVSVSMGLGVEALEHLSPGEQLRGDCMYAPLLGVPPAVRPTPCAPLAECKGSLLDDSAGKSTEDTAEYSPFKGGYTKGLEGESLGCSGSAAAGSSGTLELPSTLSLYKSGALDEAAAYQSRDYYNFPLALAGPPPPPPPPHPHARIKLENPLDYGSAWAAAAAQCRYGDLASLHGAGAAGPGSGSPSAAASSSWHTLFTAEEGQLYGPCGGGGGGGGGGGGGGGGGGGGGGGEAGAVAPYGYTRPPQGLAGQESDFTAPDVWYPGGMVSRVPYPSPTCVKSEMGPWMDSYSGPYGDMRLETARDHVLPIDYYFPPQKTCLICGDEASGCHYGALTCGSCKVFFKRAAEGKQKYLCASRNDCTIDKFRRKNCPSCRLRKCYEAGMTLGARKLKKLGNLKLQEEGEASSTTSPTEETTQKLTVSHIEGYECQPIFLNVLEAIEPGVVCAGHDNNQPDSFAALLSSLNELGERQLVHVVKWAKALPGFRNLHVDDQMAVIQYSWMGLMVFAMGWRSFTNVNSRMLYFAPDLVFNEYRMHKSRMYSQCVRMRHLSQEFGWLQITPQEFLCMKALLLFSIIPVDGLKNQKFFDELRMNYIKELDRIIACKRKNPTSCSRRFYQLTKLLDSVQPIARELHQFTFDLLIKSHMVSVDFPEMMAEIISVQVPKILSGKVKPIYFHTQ
# In short: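 An antagonist-mode imaging screen: engineered U2OS (AR-RFP, TIF2-GFP) exposed to 20 uM compound, 0.2% DMSO. Activity reflects nucleolar red fluorescence change relative to DHT baseline.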
# [3] = biological target: Nucleoli Translocation, AR (gene 367) (UniProt P10275); assay: UPITT_HCI_U2OS_AR_TIF2_Nucleoli_Agonist: University of Pittsburgh U2OS Androgen Receptor-Transcriptional Intermediary Factor 2 (AR-TIF2) Agonism High Content Imaging Assay for Nucleoli Translocation (AID 2283998; active = hit-call score of the fitted dose curve at least 0.9, where 1 is the maximum)
# In short: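 Red-tagged human androgen receptor co-expressed with GFP-tagged TIF2 serves as the binding reporter. Primary testing used 20 uM final (0.2% DMSO); follow-up dose response covered 0.195 to 50 uM final (0.5% DMSO).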
# [4] = CCTE_Shafer_MEA_acute_spike_number: CCTE's Neural Acute Assay for Total Number of Spikes, Shafer Lab (AID 2284008);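 for AC50: curve fitted for decrease in spike count so AC50 reflects inhibitors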
# In short: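 Cortical neurons from rat, matured to DIV 13 or 15 on microelectrode arrays, are recorded at 37 C before and during 40-min exposure to 0.03-40 uM compound. Wells need >/= 10 active electrodes.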
# [5] = CCTE_Shafer_MEA_acute_firing_rate_mean: CCTE's Neural Acute Assay for Mean Firing Rate, Shafer Lab (AID 2284009);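 note: analyzed for loss of signal so actives lower firing rate relative to DMSO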
# In short: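 Spontaneous spiking of primary rat cortical networks, DIV 13/15, 37 C. Compound 0.03-40 uM, n ≥3 wells; 40 min baseline vs 40 min treated. Endpoint fitted in loss-of-signal direction against DMSO.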
# DIO1 (gene 1733) = assay: CCTE_GLTED_hDIO1: CCTE's human Deiodinase 1 (DIO1) Inhibition Assay, Great Lakes Toxicology and Ecology Division (GLTED) Lab (AID 2283987; active = hit-call score of the fitted dose curve at least 0.9, where 1 is the maximum;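 note: isolated human DIO1 enzyme in a cell-free setup rather than cells; enzyme activity read as free iodide liberated from substrate via Sandell-Kolthoff colorimetry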)
# In short: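 Cell-free hDIO1 assay, triplicate plates. Absorbance of the Sandell-Kolthoff reaction reports enzyme-liberated iodide; iodinated chemicals or nitrite, iron and thiocyanate may interfere.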
# [6] = biological target: Ratio of Nucleoli Translocation and Cytoplasm, AR (gene 367) (UniProt P10275); assay: UPITT_HCI_U2OS_AR_TIF2_Nucleoli_Cytoplasm_Ratio_Agonist: University of Pittsburgh U2OS Androgen Receptor-Transcriptional Intermediary Factor 2 (AR-TIF2) Agonism High Content Imaging Assay for Ratio of Nucleoli Translocation and Cytoplasm (AID 2284000; active = hit-call score of the fitted dose curve at least 0.9, where 1 is the maximum;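 note: hits raise the red nucleolar to cytoplasm ratio above vehicle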)
# Chain of Ratio of Nucleoli Translocation and Cytoplasm, AR (gene 367) (P10275 whole entry, looked up): as above
# In short: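 Primary screen at 20 uM final (0.2% DMSO), then triplicate confirmation and dose-response from 0.195 to 50 uM final (0.5% DMSO). Cells: U2OS with AR-RFP and TIF2-GFP. Endpoint is the nucleoli/cytoplasm red-fluorescence ratio, gain-of-signal vs DMSO.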
# [7] = CCTE_Harrill_HTTr_Viability_DMEM_6hr: (Pilot) CCTE's 6-hour Cell Viability Assessment for the High-Throughput Transcriptomics (HTTr) Platform, in MCF-7 cells cultured in DMEM + 10% fetal bovine serum, Harrill Lab (AID 2283973)
# In short: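 Propidium iodide uptake imaged by high-content analysis after six hours of chemical treatment in an eight-concentration series. Cells: MCF-7 grown in DMEM with 10% fetal bovine serum; DMSO as baseline.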
# [8] = CCTE_Harrill_HTTr_Viability_DMEM_12hr: (Pilot) CCTE's 12-hour Cell Viability Assessment for the High-Throughput Transcriptomics (HTTr) Platform, in MCF-7 cells cultured in DMEM + 10% fetal bovine serum, Harrill Lab (AID 2283974)
# In short: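 Propidium iodide dye exclusion imaged by high-content microscopy after 12 h chemical exposure (eight concentrations) of MCF-7 cells grown in DMEM plus 10% FBS; values fitted in both directions relative to DMSO.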
# [9] = CCTE_Harrill_HTTr_Viability_DMEM_24hr: (Pilot) CCTE's 24-hour Cell Viability Assessment for the High-Throughput Transcriptomics (HTTr) Platform, in MCF-7 cells cultured in DMEM + 10% fetal bovine serum, Harrill Lab (AID 2283975)
# In short: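 Pilot study: propidium iodide dye exclusion, imaged by high content microscopy, after 24 h compound exposure (eight concentrations) in MCF-7 cultured in DMEM + 10% fetal bovine serum; DMSO served as negative control and baseline.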
# [10] = CCTE_Harrill_HTTr_Viability_PRF_DMEM_6hr: (Pilot) CCTE's 6-hour Cell Viability Assessment for the High-Throughput Transcriptomics (HTTr) Platform, in MCF-7 cells cultured phenol red-free DMEM + 10% charcoal-stripped fetal bovine serum, Harrill Lab (AID 2283976)
# In short: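 Membrane integrity by high-content imaging of propidium iodide uptake, six hours after dosing with eight concentrations. Cells: MCF-7 grown in phenol red-free DMEM plus 10% charcoal-stripped serum; DMSO serves as baseline for bidirectional fits.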
# [11] = CCTE_Harrill_HTTr_Viability_PRF_DMEM_12hr: (Pilot) CCTE's 12-hour Cell Viability Assessment for the High-Throughput Transcriptomics (HTTr) Platform, in MCF-7 cells cultured in phenol red-free DMEM + 10% charcoal-stripped fetal bovine serum, Harrill Lab (AID 2283977)
# In short: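 Membrane integrity was scored via propidium iodide dye exclusion imaging, fitted in both directions relative to DMSO. Compounds ran as eight-point dilutions for 12 hours on MCF-7 grown in phenol red-free DMEM plus 10% charcoal-stripped serum.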
# [12] = CCTE_Harrill_HTTr_Viability_PRF_DMEM_24hr: (Pilot) CCTE's 24-hour Cell Viability Assessment for the High-Throughput Transcriptomics (HTTr) Platform, in MCF-7 cells cultured in phenol red-free DMEM + 10% charcoal-stripped fetal bovine serum, Harrill Lab (AID 2283980)
# In short: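 Propidium iodide exclusion imaged at 24 h after dosing scores viability; cells were MCF-7 grown in phenol red-free DMEM plus 10% charcoal-stripped serum, tested in eight concentrations, fitted in both directions against DMSO.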
# [13] = CCTE_Harrill_HTTr_Apoptosis_DMEM_6hr: (Pilot) CCTE's 6-hour Apoptosis Assessment for the High-Throughput Transcriptomics (HTTr) Platform, in MCF-7 cells cultured in DMEM + 10% fetal bovine serum, Harrill Lab (AID 2283981)
# In short: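 MCF-7 cells grown in DMEM + 10% FBS were exposed for 6 hours to an eight-point dilution series. CellEvent Caspase 3/7 Green signal was imaged; activity fitted bidirectionally against DMSO.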
# [14] = CCTE_Harrill_HTTr_Apoptosis_DMEM_12hr: (Pilot) CCTE's 12-hour Apoptosis Assessment for the High-Throughput Transcriptomics (HTTr) Platform, in MCF-7 cells cultured in DMEM + 10% fetal bovine serum, Harrill Lab (AID 2283982)
# In short: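 Caspase-3/7 activity was measured by high-content imaging (CellEvent Caspase 3/7 Green) after a 12-hour exposure of MCF-7 cells grown in DMEM with 10% FBS. Eight-point concentration series, fitted bidirectionally against vehicle.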
# [15] = CCTE_Harrill_HTTr_Apoptosis_DMEM_24hr: (Pilot) CCTE's 24-hour Apoptosis Assessment for the High-Throughput Transcriptomics (HTTr) Platform, in MCF-7 cells cultured in DMEM + 10% fetal bovine serum, Harrill Lab (AID 2283983)
# In short: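 Caspase-3/7 activity read by high-content imaging (CellEvent Green reagent) 24 h after dosing. MCF-7 cells grown in DMEM with 10% FBS received an eight-point concentration series; fits were bidirectional versus DMSO.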
# [16] = CCTE_Harrill_HTTr_Apoptosis_PRF_DMEM_6hr: (Pilot) CCTE's 6-hour Apoptosis Assessment for the High-Throughput Transcriptomics (HTTr) Platform, in MCF-7 cells cultured phenol red-free DMEM + 10% charcoal-stripped fetal bovine serum, Harrill Lab (AID 2283984)
# In short: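 Caspase-3/7 activity (CellEvent Green) read by high-content imaging 6 h after dosing, eight concentrations. Cells: MCF-7, phenol red-free DMEM with 10% charcoal-stripped serum. Curves fit both directions against DMSO.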
# [17] = CCTE_Harrill_HTTr_Apoptosis_PRF_DMEM_24hr: (Pilot) CCTE's 24-hour Apoptosis Assessment for the High-Throughput Transcriptomics (HTTr) Platform, in MCF-7 cells cultured in phenol red-free DMEM + 10% charcoal-stripped fetal bovine serum, Harrill Lab (AID 2283986)
# In short: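 Eight concentrations tested for 24 h on MCF-7 grown in charcoal-stripped serum, phenol red-free DMEM. High content imaging of CellEvent Caspase 3/7 Green signal gives apoptosis read-out, fitted both ways relative to DMSO.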
# [18] = TOX21_TR_RXR_BLA_Antagonist_Followup_viability: Viability Assessment in the Tox21 Thyroid Hormone Receptor beta Retinoid X Receptor alpha (RXRa) Antagonism Beta-lactamase (BLA) Follow-Up Assay (AID 2283979; active = hit-call score of the fitted dose curve at least 0.9, where 1 is the maximum)
# In short: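 RXRa-UAS-bla HEK293T cells seeded 2,500/well in phenol red-free DMEM with 2% charcoal-stripped FBS, attached 5 h, then exposed to compounds at 11 concentrations in triplicate for 16 h at 37C/5% CO2. Viability read by CellTiter-Glo ATP luminescence; bidirectional fit versus DMSO.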
structure (smiles),measurement,setting,value
Clc1ccc(Nc2nnc(Cc3ccncc3)c3ccccc23)cc1,outcome,[1],inactive
CC(C)[C@@H]1CC[C@@H](C)C[C@H]1O,outcome,[2],inactive
same,outcome,[3],inactive
Oc1c(Cl)cc(Cl)cc1Sc1cc(Cl)cc(Cl)c1O,outcome,[4],inactive
same,outcome,[5],inactive
CCC(C)c1ccccc1O (stereo unspecified),AC50,[4],2.06 µM (active)
same,AC50,[5],2.06 µM (active)
NC(=NCCCCCCN=C(N)/N=C(\N)Nc1ccc(Cl)cc1)/N=C(\N)Nc1ccc(Cl)cc1,AC50,DIO1 (gene 1733),21.3 µM (active)
same,AC50,[2],16.5 µM (active)
same,outcome,[3],inactive
same,outcome,[6],inactive
CCCCc1oc2ccccc2c1C(=O)c1cc(I)c(OCCN(CC)CC)c(I)c1,outcome,[7],inactive
same,AC50,[8],46.3 µM (active)
same,AC50,[9],73.9 µM (active)
same,outcome,[10],inactive
same,AC50,[11],39.5 µM (active)
same,AC50,[12],70.4 µM (active)
same,outcome,[13],inactive
same,outcome,[14],inactive
same,AC50,[15],81.6 µM (active)
same,outcome,[16],inactive
same,AC50,[17],74.5 µM (active)
same,AC50,[4],8.91 µM (active)
same,AC50,[5],8.87 µM (active)
CCCCCCCCCCCCOC(=O)c1cc(O)c(O)c(O)c1,AC50,DIO1 (gene 1733),53.4 µM (active)
N=C(N)c1ccc(OCCCCCOc2ccc(C(=N)N)cc2)cc1,outcome,[4],inactive
same,outcome,[5],inactive
O=C(c1ccccc1)c1ccccc1,outcome,[2],inactive
same,outcome,[3],inactive
same,outcome,[6],inactive
O=C(CCCN1CCC(O)(c2ccc(Cl)cc2)CC1)c1ccc(F)cc1,AC50,[4],1.7 µM (active)
same,AC50,[5],1.78 µM (active)
O=c1cc(-c2ccccc2)oc2ccc3ccccc3c12,outcome,[18],inactive
CCCCCc1ccc(O)cc1,AC50,[2],31.9 µM (active)
same,AC50,[3],39.1 µM (active)
same,outcome,[6],inactive
CC(=O)Nc1ccc(O)cc1,outcome,[2],inactive
same,outcome,[4],inactive
same,outcome,[5],inactive
COc1cc([N+](=O)[O-])ccc1N,outcome,[2],inactive
same,outcome,[6],inactive
